Results taken from the supplement of paper PMC11219838.

Tested on: Caenorhabditis elegans dauer (daf-2(e1370))
Assay: proportion of mobile C. elegans dauer larvae relative to DMSO control (fraction of DMSO control); higher = more viable, less nematicidal, active = 0.63 or less; extreme values may be limits of the assay
Settings: 60 µM; 5 days; temperature: 20 °C
Procedure, shortened: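 The proportion of mobile worms, relative to DMSO wells, was scored by dissection microscope and averaged over two biological replicates. Worms were C. elegans dauers, about 20 per well in liquid NGM in 96-well plates, generated from synchronized larvae on MYOB plates with E. coli OP50 at 25 °C for 48 h. They were treated with compound pinned to 60 µM final (0.6% v/v DMSO) and kept in sealed plates shaken at 200 rpm for 5 days at 20 °C.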

| Compound | proportion of mobile C. elegans dauer larvae |
| --- | --- |
| CC(C)(C)NC(=O)CSc1nnc(-c2ccc(C(C)(C)C)cc2)o1 | 1 (inactive) |
| CC(C)C(=O)Nc1ccccc1-c1nc(-c2ccccc2)no1 | 1 (inactive) |
| Cc1ccc(-c2noc(C3CCCCC3)n2)cc1 | 1 (inactive) |
| Clc1cccc(OCc2nc(-c3cccs3)no2)c1 | 0.5 (active) |
| COc1nc(C)ccc1-c1noc(-c2ccc(Cl)cc2)n1 | 1 (inactive) |
| O=C(CSc1nnc(-c2ccccc2)o1)Nc1ccccc1C(F)(F)F | 1 (inactive) |
| Clc1ccc(CSc2nnc(-c3ccccc3Cl)o2)cc1 | 1 (inactive) |
| CC1CCN(C(=O)CSc2nnc(-c3cccc(Cl)c3)o2)CC1 | 1 (inactive) |
| O=C(CSc1nnc(-c2ccc(Cl)cc2)o1)c1ccccc1 | 1 (inactive) |
| O=C(CSc1nnc(-c2ccc(Cl)cc2)o1)Nc1nccs1 | 1 (inactive) |
| O=C(CSc1nnc(-c2cccnc2)o1)c1ccc2ccccc2c1 | 1 (inactive) |
| CCOc1cc(-c2nc(-c3cc4ccccc4nc3OC)no2)cc(OCC)c1OCC | 1 (inactive) |
| Cc1cccc(-c2noc(-c3cccc(Cl)c3)n2)c1 | 1 (inactive) |
| Cc1cc(OCc2nc(-c3ccccc3)no2)ccc1Br | 1 (inactive) |
| Cc1cccc(-c2noc(-c3ccc(Br)cc3)n2)c1 | 1 (inactive) |
| Cc1cnnn1-c1ccc(-c2nc(-c3ccc(Cl)cc3)no2)cc1 | 1 (inactive) |
| Cc1ccc(C)c(OCc2nc(-c3ccccc3Cl)no2)c1 | 1 (inactive) |
| Clc1ccc(OCc2nc(-c3ccccn3)no2)c(Br)c1 | 1 (inactive) |
| Nc1nc(CSc2nnc(-c3ccccc3)o2)cs1 | 1 (inactive) |
| O=C(CSc1nnc(-c2ccc(Cl)cc2)o1)NC1CCCCC1 | 1 (inactive) |

| Compound | proportion of mobile C. elegans dauer larvae |
| --- | --- |
| CCN(CC)C(=O)CSc1nnc(-c2ccc(Cl)cc2Cl)o1 | 1 (inactive) |
| COc1ccc(Cl)cc1-c1noc(COc2ccccc2)n1 | 1 (inactive) |
| Cc1ccc(-c2noc(-c3cccc(C)c3)n2)cc1 | 0.557 (active) |
| CCc1nnc(NC(=O)CSc2nnc(-c3cccc(C)c3)o2)s1 | 1 (inactive) |
| Cc1cc(OCc2nc(-c3ccccn3)no2)ccc1Br | 1 (inactive) |
| COc1cccc(-c2noc(COc3ccc(C)c(C)c3)n2)c1 | 1 (inactive) |
| Cn1c(SCc2nc(-c3cccs3)no2)nnc1-c1ccco1 | 1 (inactive) |
| Fc1ccc(-c2nc(-c3ccc(Br)cc3)no2)cc1 | 1 (inactive) |
| O=C(CSc1nnc(-c2ccco2)o1)Nc1ccc(Br)cn1 | 1 (inactive) |
| Cc1ccc(C)c(-c2nc(-c3ccc(Cl)cc3)no2)c1 | 1 (inactive) |
| O=C(c1ccccc1-c1nc(-c2ccccc2Cl)no1)N1CCCC1 | 1 (inactive) |
| Cc1ccc(-c2nnc(SCc3c(C)cc(C)cc3C)o2)cc1 | 1 (inactive) |
| Brc1ccc(-c2noc(COc3ccccc3)n2)cc1 | 1 (inactive) |
| Cc1ccc(C(=O)Nc2ccccc2-c2nc(-c3cccnc3)no2)cc1C | 1 (inactive) |
| CNC(=O)c1ccccc1-c1nc(-c2ccc(F)cc2)no1 | 1 (inactive) |
| Cc1cc(OC(C)c2nc(-c3ccccn3)no2)ccc1Cl (centres undefined) | 1 (inactive) |
| Cc1ccc(-c2nc(-c3ccccc3Br)no2)cc1 | 1 (inactive) |
| Brc1ccc(-c2nnc(-c3cccs3)o2)o1 | 0.75 (inactive) |
| Cc1cc(OCc2nc(-c3cccnc3)no2)c(C)c(C)c1Br | 1 (inactive) |
